Source: PubChem BioAssay
DRD3 agonist – qHTS of D3 Dopamine Receptor Agonist: qHTS; hit rate 0.58% among 410,000; D3R DiscoveRx beta-arrestin cells, luminescence, 90 min; max activation, %; D(3) dopamine receptor (Homo sapiens), P35462; in the data active means max activation above about 30%; further: 0% is about no effect
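Agonist mode: compounds and dopamine controls were applied to plated cells for 90 min at 37 degrees C after an overnight attachment at 1500 cells/well. Luminescent read-out followed 30 - 60 minutes at room temperature with DiscoveRx detection reagent.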
D1 potentiator – Potentiators of Human D1 Dopamine Receptor: qHTS; HEK293 TREx D1 cells, calcium flux, dopamine EC20 potentiation; potentiation, % at 10 µM; hit rate 0.036% among 360,000; AID 504651, 2011; in the data active means potentiation above about 30%; further: 0% is about no effect
Target sequence (P21728 whole entry, looked up): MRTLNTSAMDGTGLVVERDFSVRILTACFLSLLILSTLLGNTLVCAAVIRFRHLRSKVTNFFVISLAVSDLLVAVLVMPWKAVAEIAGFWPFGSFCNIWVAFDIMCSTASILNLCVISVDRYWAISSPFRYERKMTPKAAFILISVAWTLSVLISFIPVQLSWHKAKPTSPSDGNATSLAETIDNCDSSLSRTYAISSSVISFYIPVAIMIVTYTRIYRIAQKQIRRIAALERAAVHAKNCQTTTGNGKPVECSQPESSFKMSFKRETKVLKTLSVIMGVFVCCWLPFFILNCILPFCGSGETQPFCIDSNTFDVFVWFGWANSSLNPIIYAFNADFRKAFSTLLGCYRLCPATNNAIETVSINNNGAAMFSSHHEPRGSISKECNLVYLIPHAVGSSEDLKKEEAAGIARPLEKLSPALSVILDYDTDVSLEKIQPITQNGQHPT
D1 ag – Allosteric Agonists of the Human D1 Dopamine Receptor: qHTS. D(1A) dopamine receptor (Homo sapiens), P21728. HEK293 T-REx D1 cells, calcium flux, agonist mode. activation, % at 2 µM. hit rate 1% among 360,000. AID 504660, 2011; in the data active means activation above about 30%; further: 0% is about no effect
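Agonism was scored from calcium flux recorded over 180 s (1 read/s) after pintool compound addition, following a 10-cycle baseline. Cells were inducible force-coupled HEK293 TREx D1, plated overnight at 30 C and loaded with no-wash calcium dye.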
D3 antag – qHTS of D3 Dopamine Receptor Antagonist: qHTS. max response, negative = inhibition, %. D(3) dopamine receptor (Homo sapiens), P35462. hit rate 2.5% among 360,000. D3R cells, DiscoveRx beta-arrestin luminescence, antagonist mode; stronger effect = lower value. AID 652054, 2013; in the data active means max response below about -50%; inconclusive means no clear call, values can overlap the other calls; further: on the % scale 0 is the no-effect control and ±100 the full control effect
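Cells expressing the human receptor were seeded at 1500 cells/well, incubated overnight at 37 degrees C in 5% CO2, then exposed to library compounds with dopamine controls for 90 minutes at 37 degrees C before luminescent detection.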
D1 antagonist – Antagonist of Human D 1 Dopamine Receptor: qHTS | D(1A) dopamine receptor (Homo sapiens), P21728 | HEK293 TREx D1 cells, calcium flux, dopamine EC80; stronger effect = lower value | activity change, negative = inhibition, % at 10 µM | hit rate 3.2% among 360,000 | AID 504652, 2011; in the data active means activity change below about -30%; further: on the % scale 0 is the no-effect control and ±100 the full control effect
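Tetracycline-induced HEK293 Trex D1 cells, force-coupled to calcium, dye-loaded; compounds added and read 180 s, then EC80 dopamine added and calcium flux tracked kinetically another 180 s.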
* hit, by the source's call. A selection: hits, their analogues and other compounds. The true share with any hit is near 6%.

`COc1ccc(NC(=O)CN2CCCN(Cc3ccc(Cl)cc3)S2(=O)=O)cc1Cl` gave DRD3 agonist -7.2, D1 potentiator -0.7, D1 ag 2.3 and D1 antagonist -3.5.
For S=C(NC1CCCC1)N1CCN(C/C=C/c2ccccc2)CC1 the results were DRD3 agonist -4.1, D1 potentiator -9.7, D1 ag 16.0, D3 antag 15.2 and D1 antagonist -35.6*.
Screening COc1ccc(C(CNC(=O)c2ccco2)N2CCCCC2)cc1 (centres undefined) returned DRD3 agonist -13.9, D1 potentiator -1.4, D1 ag -0.1, D3 antag -25.9 and D1 antagonist -6.0.
O=C(O)CC/C(=N/NC(=O)CNC(=O)C(c1ccccc1)c1ccccc1)c1ccccc1 was read as DRD3 agonist -11.1, D1 potentiator -9.6, D1 ag 3.6, D3 antag -19.4 and D1 antagonist -34.1*.
For Oc1ccc(C[C@H]2CNCCN2CCC23CC4CC(CC(C4)C2)C3)cc1 the results were DRD3 agonist -19.7, D1 potentiator 0.8, D1 ag 24.3, D3 antag -15.8 and D1 antagonist 1.2.
Cc1ccc(OCCNC(=O)c2cccc(Oc3ccc(C(F)(F)F)cc3[N+](=O)[O-])c2)cc1 was read as DRD3 agonist 0.3, D1 potentiator -5.8, D1 ag 44.5*, D3 antag 1.3 and D1 antagonist -3.7.
Screening CC1=CC(=C(c2ccc(N)cc2)c2ccc(N)cc2)C=CC1=N returned DRD3 agonist -8.1.
Cc1ccc(N=Cc2cc3c(cc2[N+](=O)[O-])OCO3)cc1[N+](=O)[O-] was read as DRD3 agonist 0.4 and D3 antag -8.0.
Cc1onc(-c2ccccc2Cl)c1C(=O)OCn1nnc2ccccc2c1=O was read as DRD3 agonist 6.0, D1 potentiator -6.5, D1 ag 2.1, D3 antag -7.6 and D1 antagonist -50.0*.
Screening COc1cccc(C2=CC(c3ccc(N(C)C)cc3)n3nnnc3N2)c1 (centres undefined) returned DRD3 agonist -4.7, D1 potentiator -12.4, D1 ag 2.8, D3 antag 1.4 and D1 antagonist -35.6*.
Screening N#Cc1c(NC(=O)c2cnccn2)sc2c1CCCC2 returned DRD3 agonist -4.3, D1 potentiator 0.3, D1 ag 0.9, D3 antag 4.4 and D1 antagonist 5.5.
`CCOc1ccccc1NC1=CC(=O)CC(c2ccccc2)C1` (centres undefined) gave DRD3 agonist -3.1, D1 potentiator 3.4, D1 ag 4.3, D3 antag 2.8 and D1 antagonist -31.5*.
For Cc1cc(C(=O)N2CCCC(N3CCN(c4cccc(C(F)(F)F)c4)CC3)C2)n[nH]1 (centres undefined) the results were DRD3 agonist -3.0, D1 potentiator 0.2, D1 ag 2.8, D3 antag 0.2 and D1 antagonist -49.7*.
Screening CCOCC(=O)Nc1cc(C(=O)OC)ccc1C(=O)OC returned DRD3 agonist -0.5, D1 potentiator -9.9, D1 ag -0.2, D3 antag inconclusive and D1 antagonist -19.0.
For COc1cc2c(cc1OC)C(COc1cccc(C(F)(F)F)c1)NCC2 (centres undefined) the results were DRD3 agonist -9.3, D1 potentiator -6.9, D1 ag 31.7*, D3 antag inconclusive and D1 antagonist 2.8.
Screening O=C(Nc1cccc(Cl)c1)Nc1cc(S(=O)(=O)N2CCCCC2)ccc1Cl returned DRD3 agonist -7.1, D1 potentiator -7.3, D1 ag 9.4, D3 antag -11.2 and D1 antagonist -23.3.
For Cc1ccc(-n2nc3c(=O)n(CCCC(=O)NCCc4ccccc4)nc(C)c3c2C)cc1 the results were DRD3 agonist -9.1, D1 potentiator 0.8, D1 ag 3.6, D3 antag -14.4 and D1 antagonist 3.9.
Screening Cc1ccc(C)c(Cn2c(=O)n(C(C)C)c(=O)c3oc4ccccc4c32)c1 returned DRD3 agonist -10.8, D1 potentiator -1.8, D1 ag 0.0 and D1 antagonist -79.8*.
Screening OCC1(CCc2ccccc2)CCN(C/C=C/c2ccccc2)CC1 returned DRD3 agonist -22.9, D1 potentiator -4.1, D1 ag 22.1, D3 antag -53.7* and D1 antagonist -8.3.
For CCCNc1ncnc2onc(C)c12 the results were DRD3 agonist -2.5, D1 potentiator 3.1, D1 ag 4.4, D3 antag -6.8 and D1 antagonist -0.9.
CS(=O)(=O)Nc1cccc(-c2cc(F)c(S(=O)(=O)N3CCN(S(=O)(=O)c4ccc5c(c4)OCCO5)CC3)cc2F)c1 was read as D1 potentiator 4.0, D1 ag 2.4 and D1 antagonist -16.9.
Screening COc1ccccc1C(=O)Nc1ccnn1C1CCN(C)CC1 returned DRD3 agonist -0.2, D1 potentiator 2.1, D1 ag 2.4, D3 antag 2.1 and D1 antagonist 0.9.
For CCCCCC(O)(CCN1CCCCC1)c1ccc(OCC)cc1 (centres undefined) the results were DRD3 agonist -12.6, D1 potentiator -0.6, D1 ag 35.4*, D3 antag -25.4 and D1 antagonist -1.9.
Screening CC(C)n1cc(CN2CCC(C(=O)Nc3ccc(Oc4ccccc4F)cc3)CC2)cn1 returned DRD3 agonist -0.3, D1 potentiator -10.3, D1 ag 104.6*, D3 antag -60.8* and D1 antagonist -62.3*.
COc1cc(NC(=O)N2CCC(CN3CCOCC3)CC2)cc(OC)c1OC was read as DRD3 agonist -3.5, D1 potentiator -2.1, D1 ag 0.7 and D1 antagonist -13.2.
CC(NC(=O)C(C)N1CCN(Cc2ccccc2)CC1)c1ccccc1 (centres undefined) was read as DRD3 agonist 2.4, D1 potentiator -9.6, D1 ag 1.1, D3 antag 3.5 and D1 antagonist -8.0.
CC(C)C[C@@H](CN)NC(=O)c1nc[nH]c1C(=O)N[C@@H](Cc1c[nH]c2ccccc12)C(=O)CNC[C@H](C)NC(=O)c1nc[nH]c1C(=O)N[C@@H](CC(=O)O)C(=O)O was read as DRD3 agonist -31.3 and D3 antag -53.4*.
For CCOC(=O)c1cc(-c2ccccc2)n(CCC(=O)Nc2ccc(Cl)c(C(F)(F)F)c2)c1C the results were DRD3 agonist 2.6, D1 potentiator -2.5, D1 ag 26.2 and D1 antagonist -8.3.
`CCC(CO)Oc1cc(NCc2ccc(F)cc2)c2ncn(C(C)C)c2c1` (centres undefined) gave DRD3 agonist 7.7 and D3 antag 0.0.
CCc1ccccc1S(=O)(=O)Cc1ccc(C(=O)NCCc2ccc(C)cc2)o1 was read as DRD3 agonist 2.9, D1 potentiator 1.4, D1 ag 3.1 and D1 antagonist -7.3.
For COc1cc(OC)c(C(=O)C=Cc2ccc(OC)c(OC)c2)c(OC)c1 the results were DRD3 agonist -4.8 and D3 antag inconclusive.
